Test results published in PubChem BioAssay AID1159580 (chemical genetic matrix, 2015).
Out of some 5,500 compounds screened, about 2,000 (36%) were called active. Another 18% or so got no clear call; they are omitted. Rule as the data show it: active = normalized growth mostly below about 0.91 (no sharp cut-off); inconclusive = no clear call, values can overlap the other calls; inactive = mostly above about 0.92. This is one part of the list.

Assay: chemical genetic growth profiling, strain panel (AID 1159580);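 also: tested at 20 µM; growth read once vehicle control cultures reached saturation at 30 °C; 1 = growth at the plate median or of vehicle wells; lower values mean less growth of the strain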
Settings: growth OD

Measured: normalized growth

Oc1cccc(O)c1
inactive: S. cerevisiae deletion strains, locus YJR066W, strain TOR1, stronger effect = lower value 0.971 | S. cerevisiae deletion strains, locus YJR075W, strain HOC1, stronger effect = lower value 1.01 | S. cerevisiae deletion strains, locus YKL009W, strain mrt4, stronger effect = lower value 0.98 | S. cerevisiae deletion strains, locus YKL068W, stronger effect = lower value 0.997 | S. cerevisiae deletion strains, locus YKL085W, strain MDH1 (second series), stronger effect = lower value 0.994 | S. cerevisiae deletion strains, locus YKL085W, strain MDH1, stronger effect = lower value 0.994 | S. cerevisiae deletion strains, locus YKL160W, strain elf1, stronger effect = lower value 1.02 | S. cerevisiae deletion strains, locus YKL190W, strain CNB1, stronger effect = lower value 1.01 | S. cerevisiae deletion strains, locus YKR001C, strain vps1, stronger effect = lower value 0.98 | S. cerevisiae deletion strains, locus YKR026C, strain gcn3, stronger effect = lower value 0.967 | S. cerevisiae deletion strains, locus YKR091W, strain srl3, stronger effect = lower value 0.979 | S. cerevisiae deletion strains, locus YLL001W, strain dnm1, stronger effect = lower value 0.993 | S. cerevisiae deletion strains, locus YLL026W, stronger effect = lower value 1.01 | S. cerevisiae deletion strains, locus YLL041C, strain sdh2, stronger effect = lower value 0.979 | S. cerevisiae deletion strains, locus YLR027C, strain aat2, stronger effect = lower value 0.992 | S. cerevisiae deletion strains, locus YLR039C, strain RIC1, stronger effect = lower value 1.01 | S. cerevisiae deletion strains, locus YLR058C, strain SHM2, stronger effect = lower value 1.01 | S. cerevisiae deletion strains, locus YLR102C, strain apc9, stronger effect = lower value 0.993 | S. cerevisiae deletion strains, locus YLR113W, strain HOG1, stronger effect = lower value 1.01 | S. cerevisiae deletion strains, locus YLR221C, strain rsa3, stronger effect = lower value 0.962 | S. cerevisiae deletion strains, locus YLR258W, strain gsy2, stronger effect = lower value 0.956 | S. cerevisiae deletion strains, locus YLR262C, strain YPT6 (second series), stronger effect = lower value 1 | S. cerevisiae deletion strains, locus YLR262C, strain YPT6, stronger effect = lower value 1.02 | S. cerevisiae deletion strains, locus YLR268W, strain sec22, stronger effect = lower value 0.974 | S. cerevisiae deletion strains, locus YLR320W, strain mms22, stronger effect = lower value 0.944 | S. cerevisiae deletion strains, locus YLR330W, strain CHS5, stronger effect = lower value 1.01 | S. cerevisiae deletion strains, locus YLR342W, strain FKS1 (second series), stronger effect = lower value 0.995 | S. cerevisiae deletion strains, locus YLR342W, strain FKS1, stronger effect = lower value 1 | S. cerevisiae deletion strains, locus YLR357W, strain rsc2, stronger effect = lower value 0.977 | S. cerevisiae deletion strains, locus YLR370C, strain arc18, stronger effect = lower value 0.992 | S. cerevisiae deletion strains, locus YLR371W, strain rom2, stronger effect = lower value 0.992 | S. cerevisiae deletion strains, locus YLR384C, strain iki3, stronger effect = lower value 0.997 | S. cerevisiae deletion strains, locus YLR418C, strain cdc73, stronger effect = lower value 0.961 | S. cerevisiae deletion strains, locus YML016C, strain PPZ1, stronger effect = lower value 1 | S. cerevisiae deletion strains, locus YML032C, strain rad52, stronger effect = lower value 0.983 | S. cerevisiae deletion strains, locus YML120C, strain ndi1, stronger effect = lower value 0.986 | S. cerevisiae deletion strains, locus YML124C, strain tub3, stronger effect = lower value 0.991 | S. cerevisiae deletion strains, locus YMR058W, strain fet3, stronger effect = lower value 0.972 | S. cerevisiae deletion strains, locus YMR078C, strain ctf18, stronger effect = lower value 0.989 | S. cerevisiae deletion strains, locus YMR125W, strain sto1, stronger effect = lower value 0.932 | S. cerevisiae deletion strains, locus YMR129W, stronger effect = lower value 0.974 | S. cerevisiae deletion strains, locus YMR205C, strain PFK2, stronger effect = lower value 0.991 | S. cerevisiae deletion strains, locus YMR223W, strain ubp8, stronger effect = lower value 0.991 | S. cerevisiae deletion strains, locus YMR231W, strain pep5, stronger effect = lower value 0.985 | S. cerevisiae deletion strains, locus YMR263W, strain SAP30, stronger effect = lower value 1.01 | S. cerevisiae deletion strains, locus YMR307W, strain GAS1, stronger effect = lower value 0.989 | S. cerevisiae deletion strains, locus YNL067W, strain RPL9B, stronger effect = lower value 1.02 | S. cerevisiae deletion strains, locus YNL071W, strain lat1, stronger effect = lower value 0.969 | S. cerevisiae deletion strains, locus YNL183C, strain NPR1, stronger effect = lower value 0.951 | S. cerevisiae deletion strains, locus YNL209W, strain ssb2, stronger effect = lower value 0.973 | S. cerevisiae deletion strains, locus YNL233W, strain BNI4, stronger effect = lower value 1.01 | S. cerevisiae deletion strains, locus YNL248C, strain rpa49, stronger effect = lower value 0.957 | S. cerevisiae deletion strains, locus YNL250W, strain rad50, stronger effect = lower value 0.985 | S. cerevisiae deletion strains, locus YNL271C, strain bni1, stronger effect = lower value 0.991 | S. cerevisiae deletion strains, locus YNL298W, strain CLA4, stronger effect = lower value 0.978 | S. cerevisiae deletion strains, locus YNL307C, strain MCK1, stronger effect = lower value 0.988 | S. cerevisiae deletion strains, locus YNL322C, strain KRE1 (second series), stronger effect = lower value 0.967 | S. cerevisiae deletion strains, locus YNR049C, strain mso1, stronger effect = lower value 0.971 | S. cerevisiae deletion strains, locus YNR052C, strain pop2, stronger effect = lower value 0.99 | S. cerevisiae deletion strains, locus YOL006C, strain TOP1, stronger effect = lower value 1.03 | S. cerevisiae deletion strains, locus YOL012C, strain htz1 0.68 | S. cerevisiae deletion strains, locus YOL147C, strain pex11, stronger effect = lower value 0.995 | S. cerevisiae deletion strains, locus YOR001W, strain rrp6, stronger effect = lower value 1.01 | S. cerevisiae deletion strains, locus YOR061W, strain CKA2, stronger effect = lower value 1.01 | S. cerevisiae deletion strains, locus YOR069W, strain VPS5, stronger effect = lower value 1 | S. cerevisiae deletion strains, locus YOR070C, strain gyp1, stronger effect = lower value 0.979 | S. cerevisiae deletion strains, locus YOR080W, strain dia2, stronger effect = lower value 0.987 | S. cerevisiae deletion strains, locus YOR083W, strain WHI5, stronger effect = lower value 0.986 | S. cerevisiae deletion strains, locus YOR106W, strain vam3, stronger effect = lower value 0.983 | S. cerevisiae deletion strains, locus YOR136W, strain idh2, stronger effect = lower value 0.988 | S. cerevisiae deletion strains, locus YOR144C, strain elg1, stronger effect = lower value 0.98 | S. cerevisiae deletion strains, locus YOR184W, strain ser1, stronger effect = lower value 0.977 | S. cerevisiae deletion strains, locus YOR231W, strain MKK1, stronger effect = lower value 1.02 | S. cerevisiae deletion strains, locus YOR265W, strain rbl2, stronger effect = lower value 0.987 | S. cerevisiae deletion strains, locus YOR270C, strain vph1, stronger effect = lower value 0.969 | S. cerevisiae deletion strains, locus YOR290C, strain snf2, stronger effect = lower value 0.922 | S. cerevisiae deletion strains, locus YOR316C, strain cot1, stronger effect = lower value 0.995 | S. cerevisiae deletion strains, locus YPL051W, strain arl3, stronger effect = lower value 1 | S. cerevisiae deletion strains, locus YPL055C, strain LGE1, stronger effect = lower value 1.03 | S. cerevisiae deletion strains, locus YPL078C, strain atp4, stronger effect = lower value 1 | S. cerevisiae deletion strains, locus YPL106C, strain sse1, stronger effect = lower value 0.926 | S. cerevisiae deletion strains, locus YPL240C, strain hsp82, stronger effect = lower value 0.995 | S. cerevisiae deletion strains, locus YPL241C, strain CIN2, stronger effect = lower value 1.01 | S. cerevisiae deletion strains, locus YPL256C, strain CLN2, stronger effect = lower value 1.06 | S. cerevisiae deletion strains, locus YPR119W, strain clb2, stronger effect = lower value 0.959 | S. cerevisiae deletion strains, locus YPR141C, strain kar3, stronger effect = lower value 0.988 | S. cerevisiae deletion strains, locus YPR163C, strain tif3, stronger effect = lower value 0.993 | S. cerevisiae deletion strains, locus YPR167C, strain met16, stronger effect = lower value 0.995 | S. cerevisiae deletion strains, strain wtn01, stronger effect = lower value 0.979 | S. cerevisiae strains, strain wild type, stronger effect = lower value 1
